From PubChem BioAssay
D3 ag – activates the human D3 dopamine receptor | max activation, % | hit rate 0.58% among 410,000 | D3R DiscoveRx beta-arrestin cells, luminescence, 90 min | P35462; in the data active means max activation above about 30%; further: 0% is about no effect
Target sequence (P35462 whole entry, looked up): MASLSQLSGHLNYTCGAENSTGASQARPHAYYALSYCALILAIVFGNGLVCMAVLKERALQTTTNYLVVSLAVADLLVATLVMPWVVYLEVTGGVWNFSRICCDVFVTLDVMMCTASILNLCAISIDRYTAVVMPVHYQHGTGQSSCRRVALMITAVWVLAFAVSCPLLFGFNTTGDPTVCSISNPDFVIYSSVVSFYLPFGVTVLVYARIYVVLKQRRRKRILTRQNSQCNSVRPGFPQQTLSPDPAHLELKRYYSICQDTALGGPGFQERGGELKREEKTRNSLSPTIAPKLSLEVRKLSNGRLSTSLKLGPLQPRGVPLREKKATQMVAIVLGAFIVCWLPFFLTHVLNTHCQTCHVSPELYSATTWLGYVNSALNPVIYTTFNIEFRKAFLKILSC
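Agonist mode: compounds and dopamine controls were applied to plated cells for 90 min at 37 degrees C after an overnight attachment at 1500 cells/well. Luminescent read-out followed 30 - 60 minutes at room temperature with DiscoveRx detection reagent.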
HepG2 tox – HepG2 cytotoxicity, counter-screen for TGF-b inhibitors. HepG2 CAGA-GFP viability, ATP luminescence, 18 h. Potency, µM (doses to about 46.1 µM), without a hit: at the top dose activity change, negative = cytotoxicity, hits mostly cytotoxic. hit rate 0.76% among 410,000. AID 588856; further: potency means the concentration at half of the fitted maximal effect
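CellTiter-Glo luminescence gave cytotoxicity after 18 hours at 37 degrees C. The cells were HepG2 CAGA-GFP in 1% FBS DMEM, stimulated with 500 pg/mL TGF-beta after compound addition. %Activity was normalised to no-cell wells (complete cell-killing) and DMSO (no toxicity), and curves were fitted and classified.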
TGFb SMAD3 inh – inhibitors of TGF-b signaling; HepG2 CAGA-GFP TGF-b/SMAD3 reporter, GFP fluorescence, 18 h; TGF-beta stimulated, 500 pg/mL final; Potency, µM (doses to about 46.1 µM), without a hit: top-dose activity, negative = inhibition, usual class: inhibitors; hit rate 1.2% among 410,000; further: potency means the concentration at half of the fitted maximal effect; on the % scale 0 is the no-effect control and ±100 the full control effect; nearly all actives have a fitted effect of over 65% in size
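Using HEPG2 CAGA-GFP reporter cells at 1000 cells/well, we pinned test compounds, stimulated with recombinant TGF-beta (500 pg/mL final) and measured total well GFP after 18 h.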
ATXN viability – cell viability loss in ATXN counter-screen; Potency, µM (highest dose often 56.7 µM), most hits filed as cytotoxic; S2 cells (HEK-293 line with an ATXN2-luciferase reporter) viability, CellTiter-Fluor protease fluorescence, 24 h; hit rate 0.49% among 400,000; further: potency means the concentration at half of the fitted maximal effect; nearly all actives have a fitted effect of over 40% in size
ATXN2 expr inh – ATXN2 expression inhibition. AID 1745845. Potency, µM (titrated, usually from 57 µM), without a hit: at the top dose activity change, negative = inhibition, actives largely listed as inhibitors. HEK-293 ATXN2-luciferase reporter, luminescence, 24 h. hit rate 0.72% among 360,000; further: potency means the concentration at half of the fitted maximal effect; on the % scale 0 is the no-effect control and ±100 the full control effect; nearly all actives have a fitted effect of over 55% in size
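ATXN2-luciferase reporter cells (luciferase flanked by upstream and downstream ATXN2 gene portions) were treated 24 h at 37 °C with compounds at up to 57 uM. SteadyGlo luminescence gave expression; GF-AFC fluorescence gave viability.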
DRD3 antagonist – antagonists of human D3 dopamine receptor; hit rate 2.5% among 360,000; max response, negative = inhibition, %; D3R cells, DiscoveRx beta-arrestin luminescence, antagonist mode; hits give low values; in the data active means max response below about -50%; inconclusive means no clear call, values can overlap the other calls; further: on the % scale 0 is the no-effect control and ±100 the full control effect
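Cells expressing the human receptor were seeded at 1500 cells/well, incubated overnight at 37 degrees C in 5% CO2, then exposed to library compounds with dopamine controls for 90 minutes at 37 degrees C before luminescent detection.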
* marks the source's active call; other numbers are inactive results; i = inactive; u = inconclusive; x = not tested or not shown; [ ] = another dose, or the depositor's remark. Most compounds without a hit are left out; they make up all but 4.7% or so of the library. Unless noted, the call rests on the fitted dose curve; in most records, active means well fitted curve in the direction sought with a large enough effect; inconclusive means small, poorly fitted or top-dose-only effect, or another doubt; inactive means no such curve, though single readings can be large; an effect the other way counts as inactive or inconclusive.

SMILES	D3 ag	HepG2 tox	TGFb SMAD3 inh	ATXN viability	ATXN2 expr inh	DRD3 antagonist
CC(C)C[C@H](NC(=O)c1[nH]cnc1C(=O)Nc1ccccc1)C(=O)OC(C)(C)C	-6.6	-120.9%	15.8µM*	u	u	21.5
Cc1cc2c(OCC(CNC(C)(C)C)OC(=O)c3ccccc3)cccc2[nH]1 (configuration not stated)	-7.2	x	x	i	-0.8%	x
COCc1c(C(=O)N2CCN(C3CCCC3)CC2)cnn1-c1nccc(-c2cccs2)n1	x	x	x	i	x	x
Cc1nn(-c2ccccc2)c2c1C(c1ccncc1)C(C#N)=C(N)O2 (configuration not stated)	-13.6	-1.7%	-9.6%	i	u	37.9
CC(C)(C)OC(=O)N1CCC(NC(=O)c2[nH]cnc2C(=O)Nc2ccc(Cl)cc2)CC1	-13.6	-6.9%	0.1%	i	4.8%	-11.6
c1cncc(-c2nn3c(Cn4nnc5ccccc54)nnc3s2)c1	50.9*	-4.6%	10.5%	i	3.4%	18.8
O=C(COCc1cc(-c2cccs2)on1)N1CCN(c2cccc(Cl)c2)CC1	8.6	-17.2%	-29.3%	x	x	x
O=C(COC(=O)CN1C(=O)C2CCCCC2C1=O)NNC(=O)c1ccc(Cl)cc1 (configuration not stated)	-2.7	3.6%	-9.9%	i	6.3%	-74.7*
Cc1coc2ccccc2c1=O	x	x	x	i	5.4%	x
CC(c1ccccc1)N1C(=O)c2ccc(C(=O)Nc3ccccc3C(=O)O)cc2C1=O (configuration not stated)	31.8*	-7.8%	u	i	4.8%	105.4
CCCCS(=O)(=O)c1oc(-c2cccs2)nc1S(=O)(=O)c1ccc(F)cc1	-25.6	5.62µM*	5.01µM*	x	x	x
Cc1cc(/C=N/NC(N)=S)c(C)n1-c1ccc(Cl)cc1	-10.9	-60.9%	u	u	-8.5%	-57.6*
N#CCCN(C(=O)CSc1ncccn1)c1ccc2c(c1)OCCO2	1.1	7.9%	-5.8%	u	x	18.3
CCOc1ccc(NC(=O)c2cc(=O)c3ccc(C)c(C)c3o2)cc1	2.3	1.0%	0.3%	i	4.3%	x
CCn1c(=O)n(CC)c2cc(N3CCCC3)c(NC(=O)Nc3cc(C)cc(C)c3)cc21	8.6	1.4%	31.7%	i	6.4%	x
C/C=C\C=C/C(=O)Nc1cccc(C2=NOC3(C2)C[C@@H](C(N)=O)N(C(=O)CCCCC)C3)c1 (some centres not stated)	10.9	1.3%	-11.7%	i	-0.6%	46.2
Cc1ccc(NCc2nnc(SCC(=O)NCc3ccco3)n2CC2CCCO2)cc1Cl (configuration not stated)	3.3	-32.0%	3.2%	i	-6.0%	-14.8
O=C(C1=C[C@H](c2ccccc2)C[C@H](OCc2ccc(CO)cc2)O1)N1CCN(Cc2ccccc2)CC1	-35.5	-9.1%	0.2%	i	u	-50.2*
CCC[C@H](CN[C@@H](CNC)[C@H](C)CC)NCCc1cc(C(F)(F)F)cc(C(F)(F)F)c1	2.5	22.4µM*	15.8µM*	x	u	-6.9
CCCCCS(=O)(=O)c1oc(-c2cccs2)nc1S(=O)(=O)c1ccc(C)cc1	-35.1	-103.5%	7.94µM*	x	x	x
Nc1ccc([N+](=O)[O-])c(C(F)(F)F)c1	x	x	x	i	6.2%	x
COc1ccc(-c2cccc(CCC(=O)N3CCN(c4cc(C)ccc4C)CC3)c2)cc1	18.3	-11.0%	u	i	-10.5%	38.7
CCCCC1=CC2=CC(=O)C(C)(OC(=O)CC)C(=O)C2=CN1c1cccc(C#N)c1 (configuration not stated)	32.4*	3.2%	-7.5%	i	1.6%	-13.2
CC(=O)c1c(C)[nH]c(C(=O)COC(=O)c2ccc(C)s2)c1C	38.7*	0.9%	-6.6%	i	10.3%	38.2
CCOC(=O)N1C(=O)[C@@](CC)(c2ccccc2)N1C(=O)OCC	-5.4	-102.7%	u	31.6µM*	-35.3%	u
SMILES	D3 ag	HepG2 tox	TGFb SMAD3 inh	ATXN viability	ATXN2 expr inh	DRD3 antagonist
COCCN1CCN(C(=O)c2cnn(-c3nccc(-c4ccco4)n3)c2C2CC2)CC1	x	x	x	i	x	x
CC(O)(c1cccc(F)c1)c1nc(-c2cccc(C(F)(F)F)c2)cs1 (configuration not stated)	-16.2	15.8µM*	u	u	u	-53.1*
CC(C)Oc1ccc(C2CC(=O)N(Nc3ccc([N+](=O)[O-])cc3[N+](=O)[O-])C2=O)cc1 (configuration not stated)	-20.7	2.2%	-8.4%	i	u	-50.5*
Cn1cnc([N+](=O)[O-])c1Cl	-4.2	-3.1%	9.2%	u	38.4%	18.0
COc1ccccc1CNC(=O)c1ccc(-c2nc(CS(=O)(=O)c3ccc(C)cc3)c(C)o2)cc1	-13.6	-0.1%	-7.2%	i	-3.8%	x
Cn1cnc([N+](=O)[O-])c1S(=O)(=O)Oc1ccc(Cl)cc1	-13.2	22.4µM*	u	x	u	-89.5*
Cc1cc(C)c(OCC(O)CN2CCN(c3ccccn3)CC2)c(C)c1 (configuration not stated)	106.0*	-14.3%	-6.7%	i	-17.0%	0.3
CCc1ccc(NC(=O)Nc2ccccc2OCc2cc(=O)n3ccccc3n2)cc1	-10.2	0.1%	-1.0%	x	x	x
COc1ccc(CN2CCOc3ccc(CN4CCC(O)(c5cccnc5)CC4)cc3C2)cc1OC	x	x	x	i	x	x
CCOc1ccccc1C(=O)N1CCc2cc(OC)c(OC)cc2C1COc1ccc2c(C)cc(=O)oc2c1 (configuration not stated)	-2.6	5.9%	1.0%	i	4.6%	x
Nc1nnc(CC(=O)N/N=C/c2cc([N+](=O)[O-])cc(Br)c2O)s1	-18.9	9.5%	6.7%	i	-10.0%	-109.3*
O=C(CNC(=O)c1ccccc1Br)N/N=C/c1ccccc1O	4.0	-35.4%	u	x	u	13.0
COc1cccc(C(=O)NNC2=C(C(=O)C(F)(F)F)CCC2)c1	5.6	3.98µM*	u	i	-31.9%	-10.8
COc1ccc(Nc2nc(-c3ccc(C)cc3)nc3ccccc23)c(OC)c1	1.2	-31.4%	u	x	x	x
CCOC(=O)c1cccc(NC(=O)N2CCC(CN3CCCCCC3)CC2)c1	-14.5	-29.6%	-6.8%	x	x	x
Cc1cc(NC(=O)CSc2nc3cc4c(cc3c(=O)n2CCc2ccccc2)OCO4)no1	1.6	2.8%	-12.1%	i	-1.2%	-53.0*
c1cc2c(cc1Cc1cncc(Cc3ccc4c(c3)OCO4)c1)OCO2	x	5.7%	21.8%	x	x	x
CN1CCN(NC(=O)CN2C(=O)/C(=C/c3ccccc3Cl)SC2=S)CC1	-4.2	-14.4%	-3.4%	i	2.5%	-64.5*
COc1ccccc1NC(=O)c1oc2ccccc2c1NC(=O)c1ccccc1C(F)(F)F	-7.7	-4.2%	1.0%	i	12.5%	x
O=C(NCC1Cc2cccc(-c3ccccn3)c2O1)c1cnn2cccnc12 (configuration not stated)	x	x	x	i	x	x
O=[N+]([O-])c1cc(Cl)cc(/C=N/n2cnnc2)c1O	-11.6	-16.7%	-5.5%	u	-4.5%	-56.9*
CN1CCN(c2ccc(CNC(=O)C3(C)Cc4c(-c5ccccc5)ccnc4O3)cc2)CC1 (configuration not stated)	-15.0	-38.9%	15.0%	i	-10.0%	-62.3*
